The whole screen tested about 31,000 sequences, of which about 1,400 (4.5%) were called active. This is one part of a sample in which actives are shown more often than they occur.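 The calls were made as follows: active = median seed-adjusted z-score above 1 or below -1; inactive = the rest.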

The assay is described as follows: Novel Modifiers of Survival Motor Neuron (SMN) Protein: Gene Identification via Genome-wide siRNA Screen.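 Also: luminescence tracks full-length SMN protein made from the SMN2 reporter.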 The settings on record: HEK293T SMN2-luciferase reporter, siRNA knockdown, 72 h; actives lie on both sides. The method, boiled down:
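Genome-wide siRNA screen (10418 genes, 3 siRNAs each, 1 pmol per well) by reverse transfection in HEK293T cells stably carrying an SMN2-luciferase reporter; luminescence after 72 hours, normalized to negative-control siRNA, log10-transformed, MAD-scored.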
Background: In a reporter assay the amount or activity of a reporter protein is the signal.
On to GAAUCUAUGAGAUGAACAATT against LDB2, for which the median seed-adjusted z-score is -0.0847 (inactive).
In the case of CCACACUUUUGGUCUUUAATT against PGDS it was 0.02 (inactive); in that of UUCCCAUAUUUAUUCGGACTT against AMH, -0.255 (inactive).
In the case of GCCUGGUUAUAUAACCGGATT against EP300 it was -0.2 (inactive).
The figure for CCUGUGCUGUUAUGAAGCUTT against APC2 is 0.00354 (inactive).
On to UGAUGGUUGUGACAAUUGUTT against SUPT4H1, for which the median seed-adjusted z-score is -1.01 (active).
GCCUCAGAGUUCACGGACATT against ROBO4: the median seed-adjusted z-score is -0.431 (inactive).
The figure for GCAUUUGUUUGGGUUGCGATT against MTF2 is 0 (inactive); for AGAGUGUGCCGGUUACCCATT against CD8B it is 0.174 (inactive).
The figure for GGGAGUAUAUUUUGAUGAATT against RARS2 is -0.0247 (inactive); for GAAUCAAGAAUUAAAGACATT against PIPOX it is 1.06 (active); for GAGUCAACCCAUACAUUAATT against PLS1 it is -0.0715 (inactive).
For CAGUGAAAAGUGACGCGGATT against DZIP1, the median seed-adjusted z-score is -0.138 (inactive).
The figure for CGUCGAAUGUUUAAAGUCUTT against ITFG1 is -0.417 (inactive); for UCAAUAAACUGCACGAAUATT against HS3ST1 it is 1.21 (active).
In the case of GGAGGAGAUAGGCACUGAATT against TIGD3 it was 0.486 (inactive); in that of CAGAUGCGGUUUAAACAGATT against TBC1D9B, -0.906 (inactive).
In the case of GGAAAGCAACAUACAGACATT against FABP6 it was 0.122 (inactive); in that of CACUUGGAGUGGUGAAUCATT against NCL, 1.33 (active).
On to GGCUCAAUAUGGAGGAUUATT against NPR3, for which the median seed-adjusted z-score was -0.436 (inactive).
The figure for CGUAAAACCCAUCAAGUUUTT against B3GALNT1 is 0.128 (inactive); for GAUCUUGGAUGGAUUGCUATT against OCA2 it is 0.457 (inactive).
In the case of CUACCGCAUCAGUAACAGATT against DDX21 it was -0.251 (inactive); in that of GGUGGAAGUGGUCAACGUATT against DUSP21, -0.0724 (inactive).
The figure for AGUUACUACCUUAUCCUCATT against POU2F2 is 0.163 (inactive); for CAUUUCGACUGGAUCAUAUTT against CLK1 it is -0.436 (inactive).
As to CAGUCCCUCUAUCACAUAUTT against ERH, the median seed-adjusted z-score is -1.25 (active).
Take CGUCCAAGAUCGAACCCAUTT against HIRA: the median seed-adjusted z-score was 0.286 (inactive).
The figure for GCCUAAUUGCGGAACAUAUTT against ESCO1 is 0.755 (inactive).
The figure for AACCUAUGCGUAUCCAGUATT against SNRPA is -2.09 (active).
Consider GCACAGGUCUAAUUCGUCUTT against GRIK1, for which the median seed-adjusted z-score is -0.31 (inactive).
In the case of GCAGCCUUGUCAUCGACAATT against PDLIM1 it was -0.189 (inactive).
The figure for GUAGGAUUGUUUAGUGUAATT against CACNA1D is -0.0856 (inactive); for UGACUUUCCUCUCUACGGUTT against SLC10A3 it is -0.25 (inactive).
The figure for GUUGAGGUCUGGUAACAGATT against TMED1 is 0 (inactive); for CAGCCUUACUCAAUUUGUATT against EFS it is -0.299 (inactive).
Take GUCCAAAUACAGUCUCUUATT against MAP3K14: the median seed-adjusted z-score is -0.0609 (inactive).
As to GUGCGAAGGUUUUUAAUCATT against ZNF816A, the median seed-adjusted z-score was 0.39 (inactive).
Take GCAACAGUAUUUCGGUAUATT against CHEK1: the median seed-adjusted z-score is -5.1 (active).
In the case of GUCUUAGAAUGAGUAGCAATT against KCNMA1 it was 0 (inactive); in that of CAGCGUGCAUUUUCACUAATT against AKAP11, -0.0405 (inactive); in that of CGAAGUUUCCUAUAGAGGATT against PCDHGA10, 0.0621 (inactive).
The figure for CAAGAACGUGUACAAGUUUTT against RPN2 is -0.217 (inactive); for CAACCAUCCCAUGUCUGUUTT against NMNAT2 it is -1.58 (active).
In the case of CCCUAAUUCUUCGUCAUAATT against AMIGO2 it was -0.258 (inactive); in that of GCAUAAUAAGGGUAGGGAUTT against DDX53, -0.136 (inactive); in that of GAAGCUACAUGGGAAGUGUTT against SIRT7, -0.427 (inactive).
With GUCUUGACCUUGAACGCAATT against VIM, the median seed-adjusted z-score was 0.431 (inactive).
The figure for CAACGAAGAGGGCAUGUUUTT against MEOX2 is 1.36 (active); for GGAUAUCCGCCUUCACAGATT against BAG4 it is 0.111 (inactive); for GGAAGAACCAGAGUGUGAATT against C1RL it is -0.148 (inactive).
With AAGUUAGUCCUAAAGUGUATT against UCHL1, the median seed-adjusted z-score is -0.421 (inactive).
In the case of GGAACAUUUUUGACGGAUUTT against SCN8A it was 0 (inactive).
In the case of CGAUGCUUGUCAGUCCCAATT against NOTCH4 it was -0.384 (inactive).
In the case of CAGAAUCAGCUGGAAGAAATT against BAIAP2 it was -0.0497 (inactive); in that of GAAUGAUCGUGAUCCUCGUTT against AHCTF1, -0.501 (inactive); in that of GGAGAUACAUCACCGAGAATT against ELMO3, -0.0898 (inactive).
Take CUAAAGGUCUUGUUACAUUTT against ASNS: the median seed-adjusted z-score was -1.1 (active).
The figure for GGAAGGCAGAUGUAUCUUUTT against CMPK1 is -0.363 (inactive); for GUCUGCUUUGUAUAGAUAATT against KLRC3 it is 0.833 (inactive).
With GGAGGAUCGUUUAGACAGATT against TCF12, the median seed-adjusted z-score is -0.16 (inactive).
In the case of GGAUCCGAGAGUCACCCAATT against LLGL1 it was -1.13 (active).
In the case of CCAUCGUACCUGUUACCAATT against KRIT1 it was -0.447 (inactive); in that of GGGUCCUGUUCAUAAAGGATT against KCTD10, -0.506 (inactive); in that of AGAGAUACUUCUUAAAUCATT against YAP1, -0.247 (inactive).
GAGUUUUUCGAGCUCAUGATT against PGS1: the median seed-adjusted z-score was 1.36 (active).
Turning to GAACAGAUGUUUGAGACUUTT against GUCA1A, the median seed-adjusted z-score is 0.101 (inactive).
The figure for CCACCAACGAAUACGUCUATT against PRKCSH is -0.0512 (inactive).
As to CCUUCACUAUUGCCCGCAATT against ABCD1, the median seed-adjusted z-score was 0 (inactive).
In the case of UCACUGUGGUGUAUUUUAATT against PDP2, the median seed-adjusted z-score was -0.0726 (inactive).
The figure for GCACGAGGCUGGUACAGUUTT against MFNG is 0.377 (inactive).
In the case of GAGACGAGGAGGAAACUUUTT against DDX27 it was -0.131 (inactive); in that of GGAGGAGCCUAAGAUGUCATT against ZNF442, 1.06 (active); in that of CCAAGUUAUUGCUAUCAGATT against PPCS, 0 (inactive).
As for CAUUUUAGAUGGGCACAAUTT against GOSR2, the median seed-adjusted z-score was -1.25 (active).
For GGCUUUUAGAGUACGACAATT against ZFP30, the median seed-adjusted z-score is 0.211 (inactive).
On to CCUUUGAGAUGGAAGCCUATT against ACY3, for which the median seed-adjusted z-score is 0.568 (inactive).
The figure for CCAUCAUCGACACACCCAATT against PRSS27 is 1.03 (active).
In the case of CGUCUAUGCCUAUAAAAUATT against ADORA3 it was 0 (inactive); in that of CCGUGAUCGUGAAGCUAGATT against PKD2, 0.219 (inactive); in that of GAAUAUCUAGGUACAUGGATT against ADCY10, -0.573 (inactive).
The figure for AGAUAUAUAAAUCAACGAATT against LSM3 is -1.36 (active); for AAACAAUCCGAAAAUAUGATT against KLK13 it is 0.452 (inactive); for AGCUCGUACUGUUCCAAUATT against MMP19 it is 0.43 (inactive).
As to CAGCUUAAUUUUUACGCAATT against IPMK, the median seed-adjusted z-score is -0.00138 (inactive).
The figure for CGGGAGUGGUUUUCAGAGATT against APOC1 is 0 (inactive).
In the case of AGGCCUAUAUUGAAGGAGATT against DGKG it was 0.227 (inactive); in that of GGAGUGUGAUCGACCCUCATT against KRTAP5-5, -1.07 (active); in that of CGCCUUAUACUUUACCAAATT against MGC16703, 0.55 (inactive).
The figure for GGAGGCACCUCUCAAGAUATT against THRAP3 is -0.852 (inactive).
With CAGUCAAUGUUGUUCAGUUTT against GARS, the median seed-adjusted z-score is 0.138 (inactive).
In the case of GGUGUAUGCUGAGGUGAAATT against EIF2C1 it was 0.215 (inactive).
In the case of CAGCUUUACGAGUAUGCAATT against HS6ST3 it was -0.405 (inactive); in that of CCAUGUUUGAACAAGCCCATT against MYL7, -1.21 (active); in that of GCUUCAUUGUGGACCGGCATT against GALNTL4, 0 (inactive).
The figure for CAAUGUGGUGUAUAAUACATT against VNN2 is -0.583 (inactive); for GCCUCUAUUUGAUAAGCGATT against NAP1L1 it is 0.263 (inactive).
For the sequence GUGUCCAACAGAUACGGAATT against DSCAM, the median seed-adjusted z-score was -0.527 (inactive).
In the case of CCAAGAAACUGCGAGACAATT against CNGA2 it was -0.0447 (inactive); in that of GGCUUUGUCAGUUCCCAGATT against SPRR2B, 0.388 (inactive); in that of GAAAAUGUGGGAUCAAGAATT against COQ7, 0.159 (inactive).
The figure for GGAUGGACUUUAUCCAGCATT against TM7SF4 is 0.0246 (inactive).
Take GGUUCUUGGGUGAAGGACATT against CHGB: the median seed-adjusted z-score was -1.29 (active).
Regarding GAGGUGAUCUUAGACCUGATT against QSOX2, the median seed-adjusted z-score is 0.498 (inactive).
The figure for GCCUGACUGUAACACCCAATT against TXN2 is 0.87 (inactive).
In the case of CGGUAUAAUCGGAAUCGGATT against MKI67IP it was 0.426 (inactive).
The figure for AGCUGGGCUUUAUCGUGGATT against P2RX2 is 0.0454 (inactive).
With CUUGUCAAGUACGACCUUATT against NINJ1, the median seed-adjusted z-score is -0.061 (inactive).

(Values after PubChem BioAssay AID1347426 (Functional Genomics Laboratory (NCATS/FGL), 2020).)
